# Inconclusive results are not listed. Entries that show only a call come without a potency. Unmarked numbers belong to inactive results. The source made the active and inactive calls. Calls follow the shape of the dose curve; as a rule, active = well fitted inhibition curve with a large enough effect; inconclusive = small, poorly fitted or top-dose-only effect; inactive = flat fitted curve, though single readings scatter.
# Key:
# Assay in all cases: qHTS profiling for inhibitors of Plasmodium falciparum proliferation (AID 504749); also: nearly all actives have a fitted effect of over 60% in size
# Details in all cases: P. falciparum in erythrocytes, SYBR Green DNA, 72 h; series mostly up to 28.7 µM
# CP315 = test system: CP315
# Method in brief: (§1)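 Three-day growth assay of blood-stage parasites in erythrocytes (0.3% parasitemia, 2.5% hematocrit) at 37 C, 5% CO2, quantified by SYBR Green DNA staining after overnight detergent lysis.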
# CP325 = test system: CP325
# Method in brief: as §1
# CP329 = test system: CP329
# Method in brief: as §1
# CP335 = test system: CP335
# Method in brief: as §1
# DFO2036 = test system: DFO2036
# Method in brief: as §1
# DIV14 = test system: DIV14
# Method in brief: as §1
# DIV17 = test system: DIV17
# Method in brief: as §1
# DIV30 = test system: DIV30
# Method in brief: as §1
# Dd2 = test system: Dd2
# Method in brief: as §1
# ECU = test system: ECU
# Method in brief: as §1
# Potency is read from the fitted curve at half-maximal effect.
Compound,Potency (CP315),Potency (CP325),Potency (CP329),Potency (CP335),Potency (DFO2036),Potency (DIV14),Potency (DIV17),Potency (DIV30),Potency (Dd2),Potency (ECU)
Cc1ncsc1CCCl,inactive,inactive,inactive,inactive,inactive,inactive,inactive,inactive,inactive,inactive
COP(=S)(OC)Oc1ccc(SC)c(C)c1,inactive,inactive,inactive,inactive,inactive,inactive,inactive,inactive,inactive,inactive
CCC1(c2ccccc2)C(=O)N(COC)C(=O)N(COC)C1=O,inactive,inactive,inactive,inactive,inactive,inactive,inactive,inactive,inactive,inactive
O=P1(N(CCCl)CCCl)NCCCO1 (stereo not drawn),inactive,inactive,inactive,inactive,inactive,inactive,inactive,inactive,inactive,inactive
COc1ccc2c(c1)C13CCCC[C@@H]1C(C2)N(C)CC3 (stereo partly drawn),inactive,inactive,inactive,,inactive,2.69 µM (active),3.01 µM (active),,5.62 µM (active),
C[C@](O)(CS(=O)(=O)c1ccc(F)cc1)C(=O)Nc1ccc(C#N)c(C(F)(F)F)c1,inactive,inactive,inactive,inactive,inactive,,,inactive,inactive,
NC(=O)c1cc([N+](=O)[O-])cc([N+](=O)[O-])c1,inactive,,,,,,,inactive,inactive,inactive
O=C(O)CCCc1ccc(N(CCCl)CCCl)cc1,inactive,inactive,inactive,inactive,inactive,inactive,inactive,inactive,inactive,inactive
CCC(C)(C)c1ccc(O)cc1,inactive,inactive,inactive,inactive,inactive,inactive,inactive,inactive,inactive,inactive
Nc1ccc([As](=O)(O)O)cc1,inactive,inactive,inactive,inactive,inactive,inactive,inactive,inactive,,inactive
C[C@]12CCC(=O)C=C1CC[C@@H]1[C@@H]2CC[C@]2(C)C(=O)CC[C@@H]12,inactive,inactive,inactive,inactive,inactive,inactive,,inactive,inactive,
COC(=O)C(c1ccccc1)C1CCCCN1 (stereo not drawn),inactive,inactive,inactive,inactive,inactive,,,inactive,,inactive
O=C1CN=C(c2ccccc2)c2cc([N+](=O)[O-])ccc2N1,inactive,inactive,inactive,inactive,inactive,,inactive,inactive,inactive,inactive
Oc1ccc(Cl)cc1,inactive,inactive,inactive,,inactive,inactive,inactive,inactive,inactive,inactive
Cc1nnc2n1-c1ccc(Cl)cc1C(c1ccccc1)=NC2,inactive,inactive,inactive,,inactive,inactive,inactive,,inactive,inactive
CN1CCC(O)(c2ccc(F)cc2)C(C(=O)c2ccc(F)cc2)C1 (stereo not drawn),inactive,inactive,inactive,inactive,inactive,inactive,inactive,inactive,inactive,inactive
CN1C(=O)NC(=O)C(C)(C2=CCCCC2)C1=O (stereo not drawn),inactive,inactive,inactive,inactive,inactive,inactive,inactive,inactive,inactive,inactive

Compound,Potency (CP315),Potency (CP325),Potency (CP329),Potency (CP335),Potency (DFO2036),Potency (DIV14),Potency (DIV17),Potency (DIV30),Potency (Dd2),Potency (ECU)
COP(=S)(OC)SCN1C(=O)c2ccccc2C1=O,inactive,inactive,inactive,inactive,inactive,inactive,inactive,inactive,inactive,inactive
O=C(N/N=C/c1ccc([N+](=O)[O-])o1)c1cc([N+](=O)[O-])cc([N+](=O)[O-])c1O,,,,,3.98 µM (active),inactive,,,,
CCOP(=S)(OCC)Oc1ccc2c(C)c(Cl)c(=O)oc2c1,inactive,,,,,inactive,inactive,,inactive,inactive
CCCCCCCCCC(=O)O[C@H]1CC[C@H]2[C@@H]3CCC4=CC(=O)CC[C@@H]4[C@H]3CC[C@]12C,inactive,inactive,inactive,inactive,inactive,inactive,inactive,inactive,,inactive
CC(C)NC(C)C,,inactive,inactive,,inactive,inactive,inactive,inactive,inactive,inactive
COC1CC(=C(c2cccs2)c2cccs2)C[N+](C)(C)C1 (stereo not drawn),,,,6.01 µM (active),5.62 µM (active),,,,,8.91 µM (active)
CC(C)(C)NCC(O)c1cc(Cl)c(N)c(C(F)(F)F)c1 (stereo not drawn),inactive,,inactive,,5.01 µM (active),6.01 µM (active),7.57 µM (active),,12.6 µM (active),5.01 µM (active)
CCCCCCC(=O)CCCCCC/C=C/C[C@@H](O)[C@H](O)[C@@](N)(CO)C(=O)O,inactive,inactive,inactive,inactive,inactive,inactive,inactive,inactive,inactive,inactive
NNc1ccccc1,,inactive,inactive,inactive,inactive,inactive,inactive,inactive,inactive,inactive
CC(C)(C)NCC(O)c1ccccc1Cl (stereo not drawn),inactive,inactive,inactive,,inactive,8.49 µM (active),6.01 µM (active),,11.2 µM (active),
Nc1nc(N)nc(NC2CC2)n1,inactive,inactive,inactive,inactive,inactive,inactive,inactive,inactive,inactive,inactive
Clc1ccc(C(c2ccc(Cl)cc2)C(Cl)(Cl)Cl)cc1,inactive,inactive,inactive,inactive,inactive,,,,inactive,inactive
O=C1c2ccccc2C(=O)c2ccccc21,inactive,inactive,inactive,,inactive,,,,,
C=CCN1C[C@H](C)N([C@H](c2ccc(C(=O)N(CC)CC)cc2)c2cccc(OC)c2)C[C@H]1C,inactive,inactive,inactive,,,,,inactive,11.2 µM (active),
COc1ccc2c(c1OC)C(=O)O[C@H]2[C@@H]1c2cc3c(cc2CCN1C)OCO3,inactive,inactive,inactive,inactive,,inactive,inactive,inactive,,
C=C(C)[C@H]1CN[C@H](C(=O)O)[C@H]1CC(=O)O,inactive,inactive,inactive,,inactive,inactive,inactive,inactive,inactive,inactive
CC(C)c1cccc(C(C)C)c1O,inactive,inactive,,inactive,inactive,,inactive,inactive,inactive,inactive
